The record followed here is PMC7862700, “An all-to-all approach to the identification of sequence-specific readers for epigenetic DNA modifications on cytosine”.

Common to all, as to test: DAPPL (digital affinity profiling via proximity ligation, sequencing); 10 mM Tris-HCl pH 7.5, 50 mM NaCl, 1 mM DTT, 4% glycerol, room temperature, 30 min; GST-TFs on glutathione beads, 16-mer random dsDNA library, 0.1% formaldehyde crosslink after washing; high values mean tight binding
Common to all, as to conditions: protein: recombinant; tags: N-terminal GST; dsDNA, one strand shown

The target of experiment [1] is T1, FLI1 (Homo sapiens, UniProt Q01543 1-452).
T1 sequence: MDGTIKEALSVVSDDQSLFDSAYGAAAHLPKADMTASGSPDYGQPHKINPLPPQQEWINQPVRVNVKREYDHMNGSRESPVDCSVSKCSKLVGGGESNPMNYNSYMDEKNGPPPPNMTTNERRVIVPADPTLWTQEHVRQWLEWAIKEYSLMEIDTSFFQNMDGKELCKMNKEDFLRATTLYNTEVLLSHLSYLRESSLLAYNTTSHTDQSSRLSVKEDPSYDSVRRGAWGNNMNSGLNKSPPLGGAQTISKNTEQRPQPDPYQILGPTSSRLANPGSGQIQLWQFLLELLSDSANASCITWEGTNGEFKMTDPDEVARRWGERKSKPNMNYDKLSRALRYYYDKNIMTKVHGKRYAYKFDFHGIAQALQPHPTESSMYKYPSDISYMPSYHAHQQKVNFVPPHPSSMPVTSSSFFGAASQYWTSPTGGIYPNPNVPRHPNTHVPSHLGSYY
A digest of the protocol:
(§1)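 Each value of binding signal is a hexamer's read frequency for a factor divided by the same hexamer's frequency in the tag-only sample. Barcoded, bead-captured GST fusions of human transcription factors made in yeast were pooled with that sample and incubated with 200 nmole of a random double-stranded 16-mer DNA library in Tris/NaCl/DTT/glycerol buffer at room temperature for 30 min. Washing, 0.1% formaldehyde crosslinking, proximity ligation, PCR and Illumina NextSeq500 sequencing followed.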

Experiment [2] deals with T2, SPIC (Homo sapiens, UniProt Q8N5J4 1-248).
T2 sequence: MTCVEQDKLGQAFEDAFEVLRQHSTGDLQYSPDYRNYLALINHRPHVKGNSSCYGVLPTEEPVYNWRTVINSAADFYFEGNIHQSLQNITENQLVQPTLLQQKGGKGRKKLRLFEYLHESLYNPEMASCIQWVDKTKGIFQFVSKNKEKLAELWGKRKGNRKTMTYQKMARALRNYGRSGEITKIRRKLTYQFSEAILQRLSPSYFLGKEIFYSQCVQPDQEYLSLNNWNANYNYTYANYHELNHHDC
In short, it runs like this: as §1

For experiment [3], the target named is ELF4 (Homo sapiens, UniProt Q99607 1-663). In short, it runs like this:
as §1

The target in experiment [4] is T3, ETV2 (Homo sapiens, UniProt O00321 1-342).
T3 sequence: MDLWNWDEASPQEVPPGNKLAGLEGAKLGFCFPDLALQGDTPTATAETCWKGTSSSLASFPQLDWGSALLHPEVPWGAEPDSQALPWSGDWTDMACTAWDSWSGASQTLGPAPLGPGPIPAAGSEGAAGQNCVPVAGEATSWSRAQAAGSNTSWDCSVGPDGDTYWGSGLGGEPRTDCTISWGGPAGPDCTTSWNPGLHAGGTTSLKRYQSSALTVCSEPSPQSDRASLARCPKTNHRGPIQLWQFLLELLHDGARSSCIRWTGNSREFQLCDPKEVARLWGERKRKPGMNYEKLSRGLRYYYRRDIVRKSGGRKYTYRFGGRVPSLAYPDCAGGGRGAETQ
In short, it runs like this:
as §1

For experiment [5], the target named is T4, ELK1 (Homo sapiens, UniProt P19419 1-428).
T4 sequence: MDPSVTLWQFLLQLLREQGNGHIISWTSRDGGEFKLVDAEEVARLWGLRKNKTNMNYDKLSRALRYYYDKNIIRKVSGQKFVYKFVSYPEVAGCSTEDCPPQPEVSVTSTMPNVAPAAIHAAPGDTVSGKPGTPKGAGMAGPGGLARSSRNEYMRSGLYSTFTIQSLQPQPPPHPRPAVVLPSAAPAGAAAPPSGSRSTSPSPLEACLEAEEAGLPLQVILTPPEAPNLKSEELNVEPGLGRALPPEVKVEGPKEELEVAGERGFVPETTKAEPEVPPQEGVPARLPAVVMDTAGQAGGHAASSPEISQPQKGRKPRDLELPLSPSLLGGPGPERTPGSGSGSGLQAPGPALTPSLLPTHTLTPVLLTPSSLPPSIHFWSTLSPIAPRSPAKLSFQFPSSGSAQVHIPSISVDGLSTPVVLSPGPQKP
A digest of the protocol: as §1

For experiment [6], the target named is T5, ERG (Homo sapiens, UniProt P11308 1-479).
T5 sequence: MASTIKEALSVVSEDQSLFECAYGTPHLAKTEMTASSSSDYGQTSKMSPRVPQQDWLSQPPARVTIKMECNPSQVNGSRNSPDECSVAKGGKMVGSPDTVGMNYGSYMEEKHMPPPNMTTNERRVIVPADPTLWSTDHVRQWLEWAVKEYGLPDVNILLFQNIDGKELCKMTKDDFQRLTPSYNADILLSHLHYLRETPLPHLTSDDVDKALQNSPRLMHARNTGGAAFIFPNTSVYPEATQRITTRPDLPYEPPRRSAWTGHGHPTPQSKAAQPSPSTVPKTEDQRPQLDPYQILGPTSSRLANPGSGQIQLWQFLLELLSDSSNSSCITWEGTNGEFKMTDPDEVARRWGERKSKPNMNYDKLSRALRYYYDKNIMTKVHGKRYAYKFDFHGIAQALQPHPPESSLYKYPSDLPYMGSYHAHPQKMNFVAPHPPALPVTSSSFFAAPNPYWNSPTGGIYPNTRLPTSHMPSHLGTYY
A digest of the protocol:
as §1

In experiment [7] the target is T6, EHF (Homo sapiens, UniProt Q9NZC4 1-300).
T6 sequence: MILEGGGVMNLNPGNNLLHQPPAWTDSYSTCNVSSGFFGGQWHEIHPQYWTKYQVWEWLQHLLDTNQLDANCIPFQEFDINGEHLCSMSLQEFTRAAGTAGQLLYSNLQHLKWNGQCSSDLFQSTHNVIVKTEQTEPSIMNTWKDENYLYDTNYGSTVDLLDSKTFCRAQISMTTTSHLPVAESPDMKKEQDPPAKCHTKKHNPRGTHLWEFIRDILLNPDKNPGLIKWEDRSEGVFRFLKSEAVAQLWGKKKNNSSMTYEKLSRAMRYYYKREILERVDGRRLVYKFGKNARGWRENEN
A digest of the protocol: as §1

The target in experiment [8] is SPIB (Homo sapiens, UniProt Q01892 1-262). In short, it runs like this:
as §1

The target of experiment [9] is T7, ELK4 (Homo sapiens, UniProt P28324-2 1-405).
T7 sequence: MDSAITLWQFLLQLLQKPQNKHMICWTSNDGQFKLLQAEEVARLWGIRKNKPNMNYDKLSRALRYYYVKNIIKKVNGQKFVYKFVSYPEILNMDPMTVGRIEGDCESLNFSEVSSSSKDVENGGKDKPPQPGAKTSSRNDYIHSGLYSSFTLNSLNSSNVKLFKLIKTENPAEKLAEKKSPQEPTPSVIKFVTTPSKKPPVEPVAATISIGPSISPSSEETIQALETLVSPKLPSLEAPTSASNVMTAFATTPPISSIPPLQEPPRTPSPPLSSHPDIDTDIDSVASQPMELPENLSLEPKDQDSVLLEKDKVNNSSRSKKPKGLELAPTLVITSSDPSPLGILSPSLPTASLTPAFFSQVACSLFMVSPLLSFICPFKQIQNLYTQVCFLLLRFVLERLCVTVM
In short, it runs like this: as §1

Experiment [10] concerns the target T8, ETV7 (Homo sapiens, UniProt Q9Y603 1-341).
T8 sequence: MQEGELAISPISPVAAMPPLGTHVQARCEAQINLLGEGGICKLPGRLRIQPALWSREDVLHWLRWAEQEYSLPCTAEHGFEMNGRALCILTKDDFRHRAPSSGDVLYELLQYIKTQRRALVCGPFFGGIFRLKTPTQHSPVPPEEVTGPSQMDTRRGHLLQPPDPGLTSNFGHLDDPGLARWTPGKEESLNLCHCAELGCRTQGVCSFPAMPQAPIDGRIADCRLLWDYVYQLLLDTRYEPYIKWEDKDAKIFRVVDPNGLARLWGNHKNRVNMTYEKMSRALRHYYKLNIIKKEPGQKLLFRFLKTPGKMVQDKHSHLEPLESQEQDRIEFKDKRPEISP
In short, it runs like this: as §1

In experiment [11] the target is T9, ETV3 (Homo sapiens, UniProt P41162-2 1-143).
T9 sequence: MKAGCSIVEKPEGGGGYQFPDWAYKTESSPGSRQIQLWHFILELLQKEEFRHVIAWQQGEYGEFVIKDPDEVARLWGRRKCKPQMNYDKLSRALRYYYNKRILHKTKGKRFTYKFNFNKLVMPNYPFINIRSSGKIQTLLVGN
A digest of the protocol: as §1

Sequence of ELF4 (Q99607 whole entry): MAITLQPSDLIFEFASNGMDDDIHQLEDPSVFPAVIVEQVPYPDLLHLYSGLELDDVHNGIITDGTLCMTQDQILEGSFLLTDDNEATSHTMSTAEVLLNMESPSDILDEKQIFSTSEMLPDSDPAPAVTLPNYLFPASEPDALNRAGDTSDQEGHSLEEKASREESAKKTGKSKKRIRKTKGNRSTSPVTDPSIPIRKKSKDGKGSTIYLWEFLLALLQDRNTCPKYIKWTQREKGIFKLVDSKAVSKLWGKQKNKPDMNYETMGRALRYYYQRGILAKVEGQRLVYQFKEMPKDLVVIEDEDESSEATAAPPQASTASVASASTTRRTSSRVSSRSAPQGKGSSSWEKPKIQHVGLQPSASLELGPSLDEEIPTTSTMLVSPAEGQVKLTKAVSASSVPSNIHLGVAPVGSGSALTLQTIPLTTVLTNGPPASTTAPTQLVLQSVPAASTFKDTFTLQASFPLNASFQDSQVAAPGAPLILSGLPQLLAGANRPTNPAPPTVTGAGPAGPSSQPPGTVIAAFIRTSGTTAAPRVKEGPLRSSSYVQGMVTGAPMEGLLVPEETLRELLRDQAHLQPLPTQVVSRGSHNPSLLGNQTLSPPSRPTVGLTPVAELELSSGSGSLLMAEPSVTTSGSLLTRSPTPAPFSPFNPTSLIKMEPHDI
Sequence of SPIB (Q01892 whole entry): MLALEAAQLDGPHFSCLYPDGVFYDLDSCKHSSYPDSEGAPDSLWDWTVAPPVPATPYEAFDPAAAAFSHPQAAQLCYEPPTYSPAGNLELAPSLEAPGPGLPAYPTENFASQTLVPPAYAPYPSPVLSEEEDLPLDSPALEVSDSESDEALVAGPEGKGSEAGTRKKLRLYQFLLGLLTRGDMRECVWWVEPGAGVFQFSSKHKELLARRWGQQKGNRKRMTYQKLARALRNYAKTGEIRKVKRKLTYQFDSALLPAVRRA

Turning to TGGCGT, the binding signal in experiment [1] was 1.01 fold enrichment (6-mer frequency, TF over GST control); in experiment [2] it was 1.04 fold enrichment (6-mer frequency, TF over GST control); in [3] it was 1.01 fold enrichment (6-mer frequency, TF over GST control); in [4], 1.05 fold enrichment (6-mer frequency, TF over GST control).
In the case of GCAGCC, the binding signal is 1.01 fold enrichment (6-mer frequency, TF over GST control) in [1]; 1.05 fold enrichment (6-mer frequency, TF over GST control) in experiment [5]; 1.04 fold enrichment (6-mer frequency, TF over GST control) in experiment [6]; 1.03 fold enrichment (6-mer frequency, TF over GST control) in experiment [7]; 1.08 fold enrichment (6-mer frequency, TF over GST control) in experiment [8]; 1.03 fold enrichment (6-mer frequency, TF over GST control) in [2]. The binding signal was 1.11 fold enrichment (6-mer frequency, TF over GST control) in experiment [9]; 1.02 fold enrichment (6-mer frequency, TF over GST control) in [10]; 1 fold enrichment (6-mer frequency, TF over GST control) in experiment [11].
Regarding AGGCCC, the binding signal is 1.01 fold enrichment (6-mer frequency, TF over GST control) in experiment [1]; 1.08 fold enrichment (6-mer frequency, TF over GST control) in experiment [2]; 1.03 fold enrichment (6-mer frequency, TF over GST control) in experiment [10]; 1.01 fold enrichment (6-mer frequency, TF over GST control) in [11].
